In PubChem BioAssay (EPA / NIEHS) one finds outcome and AC50 data, which are given here for 32 molecules.

SMILES strings stand for the structures. Values joined by “and” are separate entries in the source; they are usually repeats but may differ in a detail not shown here. Equal values may be shown once. Records with an inconclusive call do not appear. A structure can be active in one record and inactive in another. Active and inactive are the calls of the source. The calls were made as follows: active = hit-call score of the fitted dose curve at least 0.9, where 1 is the maximum; inconclusive = response in the unintended direction; inactive = score below 0.9.

The target in the assay is Retinoic acid receptor RXR-alpha (Homo sapiens) (UniProt P19793). Kind of assay: OT_NURR1_NURR1RXRa_0480: Odyssey Thera (OT) 8-hour HEK293T Protein Complementation Assay for Nurr1/retinoid X receptor (RXR) (AID 2283385). As to the method: OT_NURR1_NURR1RXRa_0480 is a cell-based assay that uses HEK293T, a human kidney cell line, with measurements taken at 8 hours after chemical dosing in a 384-well plate.OT_NURR1_NURR1RXRa_0480 is one of one assay component(s) measured or calculated from the OT_NURR1_NURR1RXRa_0480 assay. It is designed to make measurements of protein fragment complementation, a form of binding reporter, as detected with fluorescence intensity signals by Protein-fragment Complementation technology.Data from the assay component OT_NURR1_NURR1RXRa_0480 was analyzed into 1 assay endpoint. This assay endpoint, OT_NURR1_NURR1RXRa_0480, was analyzed in the positive analysis fitting direction relative to DMSO as the negative control and baseline of activity. Using a type of binding reporter, measures of receptor for gain-of-signal activity can be used to understand the binding at the pathway-level as they relate to the gene RXRA. Furthermore, this assay endpoint can be referred to as a primary readout, because the performed assay has only produced 1 assay endpoint. To generalize the intended target to other relatable targets, this assay endpoint is annotated to the nuclear receptor intended target family, where the subfamily is non-steroidal.
Retinoic acid receptor RXR-alpha (Homo sapiens), sequence (P19793 whole entry, looked up, the tested form may be a part): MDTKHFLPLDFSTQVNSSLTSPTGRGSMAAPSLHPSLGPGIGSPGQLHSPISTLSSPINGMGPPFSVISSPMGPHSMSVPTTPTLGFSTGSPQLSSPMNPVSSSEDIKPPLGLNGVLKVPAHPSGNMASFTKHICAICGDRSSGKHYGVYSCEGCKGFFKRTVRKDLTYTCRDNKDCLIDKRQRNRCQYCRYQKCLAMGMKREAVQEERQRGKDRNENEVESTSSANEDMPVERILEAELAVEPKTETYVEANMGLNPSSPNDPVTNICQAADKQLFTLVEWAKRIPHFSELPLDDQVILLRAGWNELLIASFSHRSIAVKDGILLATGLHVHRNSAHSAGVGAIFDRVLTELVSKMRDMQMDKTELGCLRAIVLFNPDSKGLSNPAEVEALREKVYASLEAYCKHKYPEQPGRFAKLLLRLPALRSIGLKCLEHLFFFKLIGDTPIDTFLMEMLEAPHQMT
Protein-fragment complementation assay, or PCA, is a method for the identification and quantification of protein-protein interactions. In the PCA, the proteins of interest ("bait" and "prey") are each covalently linked to fragments of a third protein (e.g. DHFR, which acts as a "reporter"). Interaction between the bait and the prey proteins brings the fragments of the reporter protein in close proximity to allow them to form a functional reporter protein whose activity can be measured.
On to `CNC(=O)ON=C(SC)C(=O)N(C)C`, for which the result was inactive.
As to `CON=C(C(=O)OC)c1ccccc1CON=C(C)c1cccc(C(F)(F)F)c1`, the half-maximal activity concentration (AC50) (as a rule, the concentration at which the activity in the assay is half-maximal) was 17.4 µM (active) and the molecule was called inactive.
Turning to `COc1cccc(C(=O)NN(C(=O)c2cc(C)cc(C)c2)C(C)(C)C)c1C`, the call was inactive.
As to `CCC(=NOC/C=C/Cl)C1=C(O)CC(C2CCOCC2)CC1=O` (stereo not given), the molecule was called inactive.
Turning to `CCOP(=S)(Oc1cnc(C(C)(C)C)nc1)OC(C)C` (stereo not given), the result was inactive and the concentration at half-maximal activity (AC50) was 73.2 µM (active).
Turning to `CSC1=N[C@@](C)(c2ccccc2)C(=O)N1Nc1ccccc1`, the call was inactive.
Regarding `CN(C)[C@@H]1C(=O)C(C(N)=O)=C(O)[C@@]2(O)C(=O)C3=C(O)c4c(O)cccc4[C@@](C)(O)[C@H]3[C@H](O)[C@@H]12`, the molecule was classed as inactive and the concentration at half-maximal activity (AC50) is 50 µM (active).
For `C[N+]1(C)CCCCC1`, the molecule was classed as inactive.
The same measure, in the same setting: as for `CN1COCN(Cc2cnc(Cl)s2)C1=N[N+](=O)[O-]`, the entry is “inactive”; as for `CCOP(=S)(OCC)SCCSCC`, “inactive”; as for `CC(Oc1cccc(Cl)c1)C(=O)O` (stereo not given), “inactive”.
The same measure, in the same setting: as for `CCOC(=O)CC(SP(=O)(OC)OC)C(=O)OCC` (stereo not given), the entry is “inactive”; as for `Cc1ccn2nc(S(=O)(=O)Nc3c(F)cccc3F)nc2n1`, “inactive”; as for `CCOP(=O)(NC(C)C)Oc1ccc(SC)c(C)c1` (stereo not given), “inactive”.
On the same count and under the same terms, in the case of `CC1(C(=O)Nc2ccc(O)c(Cl)c2Cl)CCCCC1` it was “inactive”; in that of `CC(=NC#N)N(C)Cc1ccc(Cl)nc1`, “inactive”.
As for `CCCCSP(=O)(SCCCC)SCCCC`, the concentration at half-maximal activity (AC50) is 68.9 µM (active) and the outcome was inactive.
As for `CCCCOC(=O)c1ccccc1C(=O)O`, the call was inactive.
As for `CCOP(=S)(OCC)OC(Cl)C(Cl)(Cl)Cl` (stereo not given), the call was inactive and the half-maximal activity concentration (AC50) is 80.9 µM (active).
Regarding `CC(C)=CC1C(C(=O)OCN2C(=O)C3=C(CCCC3)C2=O)C1(C)C` (stereo not given), the outcome was inactive.
Still for that read-out and setting: as for `COc1cc(OC)nc(Sc2cccc(Cl)c2C(=O)O)n1`, the entry is “inactive”; as for `CNC(=O)Oc1cccc2c1OC(C)(C)O2`, “inactive”.
Consider `CCOP(=O)(SC(C)CC)N1CCSC1=O` (stereo not given), for which the molecule was called inactive.
Regarding `COP(=O)(OC)C(O)C(Cl)(Cl)Cl` (stereo not given), the molecule was classed as inactive.
For `O=c1ccc(=O)[nH][nH]1`, the result was inactive.
With `CCCSP(=O)(OCC)Oc1ccc(Br)cc1Cl` (stereo not given), the AC50 was 44 µM (active) and the outcome was inactive.
`COc1ccc(C(=CC(=O)N2CCOCC2)c2ccc(Cl)cc2)cc1OC`: the molecule was called inactive.
For `CC(C)N(C(=O)SCC(Cl)=C(Cl)Cl)C(C)C`, the half-maximal activity concentration (AC50) was 74.3 µM (active) and 85 µM (active).
For the molecule `Nc1c(Cl)cc([N+](=O)[O-])cc1Cl`, the molecule was classed as inactive.
The same measure, in the same setting: as for `Cc1cc(C2CC2)nc(Nc2ccccc2)n1`, the entry is “inactive”.
Turning to `CCCCOC(=O)[C@@H](C)Oc1ccc(Oc2ccc(C#N)cc2F)cc1`, the AC50 is 13.5 µM (active) and the molecule was called inactive.
The like results for `CC(COc1ccc(Oc2ccccc2)cc1)Oc1ccccn1` (stereo not given) were, in that order, 63.2 µM (active) and “inactive”.
